Assay results as given in PubChem BioAssay AID1159580 (chemical genetic matrix, 2015).
In all, about 5,500 compounds went through this assay and about 2,000 (36%) were called active. About 18% were inconclusive and are not listed. Cut-off read from the data, not from the text of the source: active = normalized growth mostly below about 0.91 (no sharp cut-off); inconclusive = no clear call, values can overlap the other calls; inactive = mostly above about 0.92. The list shows a part of the results.

Assay: chemical genetic growth profiling, strain panel (AID 1159580);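 note: tested at 20 µM; growth read once vehicle control cultures reached saturation at 30 °C; 1 = growth at the plate median or of vehicle wells; lower values mean less growth of the strain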
Conditions: growth OD

Measured: normalized growth

O=C(O[C@@H]1Cc2c(O)cc(O)cc2O[C@@H]1c1ccc(O)c(O)c1)c1cc(O)c(O)c(O)c1
inactive: S. cerevisiae deletion strains, locus YJR066W, strain TOR1, stronger effect = lower value 0.93 | S. cerevisiae deletion strains, locus YKL009W, strain mrt4, stronger effect = lower value 1.02 | S. cerevisiae deletion strains, locus YKL068W, stronger effect = lower value 1.01 | S. cerevisiae deletion strains, locus YKL085W, strain MDH1 (second series), stronger effect = lower value 0.997 | S. cerevisiae deletion strains, locus YKL085W, strain MDH1, stronger effect = lower value 0.997 | S. cerevisiae deletion strains, locus YKL160W, strain elf1, stronger effect = lower value 0.97 | S. cerevisiae deletion strains, locus YKR001C, strain vps1, stronger effect = lower value 1.04 | S. cerevisiae deletion strains, locus YKR026C, strain gcn3, stronger effect = lower value 1.03 | S. cerevisiae deletion strains, locus YKR091W, strain srl3, stronger effect = lower value 1.02 | S. cerevisiae deletion strains, locus YLL001W, strain dnm1, stronger effect = lower value 0.982 | S. cerevisiae deletion strains, locus YLL026W, stronger effect = lower value 1.03 | S. cerevisiae deletion strains, locus YLL041C, strain sdh2, stronger effect = lower value 1.02 | S. cerevisiae deletion strains, locus YLR027C, strain aat2, stronger effect = lower value 0.993 | S. cerevisiae deletion strains, locus YLR039C, strain RIC1, stronger effect = lower value 0.715 | S. cerevisiae deletion strains, locus YLR102C, strain apc9, stronger effect = lower value 1.01 | S. cerevisiae deletion strains, locus YLR113W, strain HOG1, stronger effect = lower value 1.01 | S. cerevisiae deletion strains, locus YLR221C, strain rsa3, stronger effect = lower value 1.01 | S. cerevisiae deletion strains, locus YLR258W, strain gsy2, stronger effect = lower value 0.952 | S. cerevisiae deletion strains, locus YLR262C, strain YPT6 (second series), stronger effect = lower value 0.909 | S. cerevisiae deletion strains, locus YLR268W, strain sec22, stronger effect = lower value 0.94 | S. cerevisiae deletion strains, locus YLR320W, strain mms22, stronger effect = lower value 1.02 | S. cerevisiae deletion strains, locus YLR357W, strain rsc2, stronger effect = lower value 0.865 | S. cerevisiae deletion strains, locus YLR370C, strain arc18, stronger effect = lower value 0.935 | S. cerevisiae deletion strains, locus YLR371W, strain rom2, stronger effect = lower value 0.916 | S. cerevisiae deletion strains, locus YLR384C, strain iki3, stronger effect = lower value 1.03 | S. cerevisiae deletion strains, locus YLR418C, strain cdc73, stronger effect = lower value 0.963 | S. cerevisiae deletion strains, locus YML032C, strain rad52, stronger effect = lower value 1.02 | S. cerevisiae deletion strains, locus YML120C, strain ndi1, stronger effect = lower value 1 | S. cerevisiae deletion strains, locus YML124C, strain tub3, stronger effect = lower value 1.03 | S. cerevisiae deletion strains, locus YMR078C, strain ctf18, stronger effect = lower value 1.02 | S. cerevisiae deletion strains, locus YMR129W, stronger effect = lower value 1.03 | S. cerevisiae deletion strains, locus YMR205C, strain PFK2, stronger effect = lower value 1.03 | S. cerevisiae deletion strains, locus YMR223W, strain ubp8, stronger effect = lower value 0.985 | S. cerevisiae deletion strains, locus YMR231W, strain pep5, stronger effect = lower value 0.972 | S. cerevisiae deletion strains, locus YMR263W, strain SAP30, stronger effect = lower value 0.997 | S. cerevisiae deletion strains, locus YMR307W, strain GAS1, stronger effect = lower value 0.606 | S. cerevisiae deletion strains, locus YNL067W, strain RPL9B, stronger effect = lower value 0.961 | S. cerevisiae deletion strains, locus YNL071W, strain lat1, stronger effect = lower value 1.02 | S. cerevisiae deletion strains, locus YNL183C, strain NPR1, stronger effect = lower value 0.938 | S. cerevisiae deletion strains, locus YNL233W, strain BNI4, stronger effect = lower value 0.932 | S. cerevisiae deletion strains, locus YNL248C, strain rpa49, stronger effect = lower value 0.973 | S. cerevisiae deletion strains, locus YNL250W, strain rad50, stronger effect = lower value 1.04 | S. cerevisiae deletion strains, locus YNL271C, strain bni1, stronger effect = lower value 1.02 | S. cerevisiae deletion strains, locus YNL298W, strain CLA4, stronger effect = lower value 1.01 | S. cerevisiae deletion strains, locus YNL307C, strain MCK1, stronger effect = lower value 1.01 | S. cerevisiae deletion strains, locus YNL322C, strain KRE1 (second series), stronger effect = lower value 1.06 | S. cerevisiae deletion strains, locus YNR049C, strain mso1, stronger effect = lower value 1.04 | S. cerevisiae deletion strains, locus YNR052C, strain pop2, stronger effect = lower value 0.989 | S. cerevisiae deletion strains, locus YOL012C, strain htz1 0.447 | S. cerevisiae deletion strains, locus YOL147C, strain pex11, stronger effect = lower value 1.02 | S. cerevisiae deletion strains, locus YOR001W, strain rrp6, stronger effect = lower value 1.01 | S. cerevisiae deletion strains, locus YOR061W, strain CKA2, stronger effect = lower value 0.925 | S. cerevisiae deletion strains, locus YOR069W, strain VPS5, stronger effect = lower value 0.97 | S. cerevisiae deletion strains, locus YOR070C, strain gyp1, stronger effect = lower value 0.97 | S. cerevisiae deletion strains, locus YOR080W, strain dia2, stronger effect = lower value 0.983 | S. cerevisiae deletion strains, locus YOR083W, strain WHI5, stronger effect = lower value 0.961 | S. cerevisiae deletion strains, locus YOR136W, strain idh2, stronger effect = lower value 1.01 | S. cerevisiae deletion strains, locus YOR144C, strain elg1, stronger effect = lower value 1.02 | S. cerevisiae deletion strains, locus YOR184W, strain ser1, stronger effect = lower value 0.969 | S. cerevisiae deletion strains, locus YOR231W, strain MKK1, stronger effect = lower value 0.992 | S. cerevisiae deletion strains, locus YOR265W, strain rbl2, stronger effect = lower value 0.988 | S. cerevisiae deletion strains, locus YOR270C, strain vph1, stronger effect = lower value 0.923 | S. cerevisiae deletion strains, locus YOR290C, strain snf2, stronger effect = lower value 0.97 | S. cerevisiae deletion strains, locus YOR316C, strain cot1, stronger effect = lower value 1.03 | S. cerevisiae deletion strains, locus YPL055C, strain LGE1, stronger effect = lower value 0.761 | S. cerevisiae deletion strains, locus YPL078C, strain atp4, stronger effect = lower value 0.986 | S. cerevisiae deletion strains, locus YPL106C, strain sse1, stronger effect = lower value 0.896 | S. cerevisiae deletion strains, locus YPL240C, strain hsp82, stronger effect = lower value 1.01 | S. cerevisiae deletion strains, locus YPL241C, strain CIN2, stronger effect = lower value 0.973 | S. cerevisiae deletion strains, locus YPL256C, strain CLN2, stronger effect = lower value 1.01 | S. cerevisiae deletion strains, locus YPR119W, strain clb2, stronger effect = lower value 1.04 | S. cerevisiae deletion strains, locus YPR141C, strain kar3, stronger effect = lower value 1 | S. cerevisiae deletion strains, locus YPR163C, strain tif3, stronger effect = lower value 1.03 | S. cerevisiae deletion strains, locus YPR167C, strain met16, stronger effect = lower value 1.03 | S. cerevisiae deletion strains, strain wtn01, stronger effect = lower value 0.963
active: S. cerevisiae deletion strains, locus YJR043C, strain POL32, stronger effect = lower value 0.792 | S. cerevisiae deletion strains, locus YLR058C, strain SHM2, stronger effect = lower value 0.883 | S. cerevisiae deletion strains, locus YLR342W, strain FKS1 (second series), stronger effect = lower value 0.628 | S. cerevisiae deletion strains, locus YLR342W, strain FKS1, stronger effect = lower value 0.831 | S. cerevisiae deletion strains, locus YML016C, strain PPZ1, stronger effect = lower value 0.841 | S. cerevisiae deletion strains, locus YMR058W, strain fet3, stronger effect = lower value 0.564 | S. cerevisiae deletion strains, locus YMR125W, strain sto1, stronger effect = lower value 1.12 [resistant] | S. cerevisiae deletion strains, locus YNL209W, strain ssb2, stronger effect = lower value 0.597 | S. cerevisiae deletion strains, locus YOL006C, strain TOP1, stronger effect = lower value 0.507 | S. cerevisiae deletion strains, locus YOR106W, strain vam3, stronger effect = lower value 0.622 | S. cerevisiae deletion strains, locus YPL051W, strain arl3, stronger effect = lower value 0.776 | S. cerevisiae strains, strain wild type, stronger effect = lower value 0.702
